Among the data in PubChem BioAssay (NCI) are growth values, retold here.

The panel holds about 83,000 compounds, 20% with a hit somewhere; the sample as a whole holds those more often.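 Activity criterion: percent growth below 10, measured after cells in 96-well plates were exposed to a single compound concentration for 48 hours.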 A number with no mark means an inactive call. Active and inactive are the calls of the source.

Some test systems named below: SK-MEL-2 melanoma; EKVX NSCLC; SN12C renal; UO-31 renal; TK-10 renal; ACHN renal; CAKI-1 renal; A498 renal; CCRF-CEM leukemia; MOLT-4 leukemia.
Common to all, as to experiment: NCI-60 one-dose screen, 48 h (100 = growth as untreated, 0 = no growth, -100 = all killed)
Details in all cases: 10 µM unless noted

In the case of `CS(=O)(=O)C1=CN(CCO)C(=O)N2CCCN=C12`, the growth with SK-MEL-2 melanoma is 111%; in the assay with EKVX NSCLC it was 100%; in the assay with SN12C renal, 99.7%; with UO-31 renal, 78%; in the assay on TK-10 renal, 109%; in the assay with ACHN renal it was 103%. The growth in the assay on CAKI-1 renal is 98%; in the assay with A498 renal, 88%; in the assay with CCRF-CEM leukemia, 114%; with MOLT-4 leukemia, 106%.

On to `CC1=C(C(=O)OC(C)C)C(c2ccc3c(c2)OCO3)NC(=S)N1` (stereo not given), for which the growth in the assay on SK-MEL-2 melanoma is 102%; in the assay with EKVX NSCLC, 94.4%; with SN12C renal, 105%; with UO-31 renal, 84.5%; in the assay on TK-10 renal it was 98.1%; in the assay on ACHN renal, 99.4%. Besides, the growth in the assay on CAKI-1 renal was 93.8%; in the assay on A498 renal, 109%; in the assay on CCRF-CEM leukemia it was 105%; with MOLT-4 leukemia, 110%.

In the case of `CO[C@]12C=C/C(=C(/C(=O)OCc3cccnc3)C(=O)CCCCCCCC[C@@]3(OC)C=C/C(=C(/C(=O)OCc4cccnc4)C(=O)CCCCCCCC1)O3)O2`, the growth in the assay on SK-MEL-2 melanoma was 21.4%; in the assay on EKVX NSCLC it was 12.8%; in the assay on SN12C renal it was 5.99% (active); with UO-31 renal, -10.7% (active); in the assay with TK-10 renal, 39%; in the assay on ACHN renal, -19.3% (active). Moreover, the growth is 22.9% with CAKI-1 renal, 1.93% (active) in the assay on A498 renal, 1.38% (active) in the assay on CCRF-CEM leukemia and -2.22% (active) in the assay with MOLT-4 leukemia.

Regarding `COc1ccc(C(c2cc(OC)c(OC)c(OC)c2)N2CCN(c3ccccc3)CC2)cc1` (stereo not given), the growth in the assay with SK-MEL-2 melanoma was 69.3%; with EKVX NSCLC, 99.6%; in the assay with SN12C renal, 101%; with UO-31 renal it was 73.4%; in the assay on TK-10 renal, 106%; in the assay on ACHN renal it was 98%. For the same compound, the growth was 86.4% in the assay on CAKI-1 renal, 89.2% in the assay on A498 renal, 82.6% in the assay on CCRF-CEM leukemia and 72.8% in the assay with MOLT-4 leukemia.

Regarding `CCCCCOc1ccc(C(=O)/C(Br)=C/C(=O)O)cc1`, the growth is 95.2% with SK-MEL-2 melanoma; 103% in the assay on EKVX NSCLC; 102% in the assay with SN12C renal; 98.6% in the assay with UO-31 renal; 125% in the assay on TK-10 renal; 94.3% with ACHN renal. Moreover, the growth in the assay with CAKI-1 renal was 81.1%; in the assay on A498 renal, 86.2%; with CCRF-CEM leukemia, 80.5%; in the assay on MOLT-4 leukemia it was 65.4%.

Turning to `C/C(=N/O)c1ccc(F)cc1`, the growth in the assay with SK-MEL-2 melanoma was 7.9% (active); with EKVX NSCLC, 105%; in the assay on SN12C renal, 81.4%; in the assay on UO-31 renal, 80.8%; in the assay on TK-10 renal, 92.8%; in the assay on ACHN renal, -10.4% (active). The growth was 61% in the assay on CAKI-1 renal, 111% in the assay on A498 renal, 87.2% in the assay on CCRF-CEM leukemia and 77.7% with MOLT-4 leukemia.

Take `COc1ccc2c(O)c(/C=C3\N=Nc4ncccc43)oc2c1C[C@H]1CCNC[C@H]1F`: the growth in the assay on SK-MEL-2 melanoma was -6.33% (active); in the assay on EKVX NSCLC it was 5.31% (active); in the assay on SN12C renal it was 7.25% (active); with UO-31 renal, 4.13% (active); with TK-10 renal, 19.8%; in the assay with ACHN renal it was 4.51% (active). Besides, the growth with CAKI-1 renal is 6% (active); in the assay on A498 renal it was -41.8% (active); in the assay on CCRF-CEM leukemia, -3.17% (active); with MOLT-4 leukemia, -34.3% (active).

Turning to `Cc1cccc(N2CCN(CC(O)COc3ccc(Cl)cc3)CC2)c1` (stereo not given), the growth in the assay on SK-MEL-2 melanoma was 89.5%; in the assay on EKVX NSCLC it was 96.8%; in the assay on SN12C renal it was 95.2%; with UO-31 renal, 85.3%; in the assay on TK-10 renal, 116%; in the assay on ACHN renal, 93.7%. The growth with CAKI-1 renal was 84.5%; in the assay with A498 renal, 115%; in the assay with CCRF-CEM leukemia, 97.7%; in the assay on MOLT-4 leukemia, 77.1%.

Take `O=C1c2cccnc2C(=O)c2c1c(C(=O)NCCCN1CCCCC1)c1ccccn21`: the growth in the assay on SK-MEL-2 melanoma was -40.3% (active); in the assay with EKVX NSCLC it was -100% (active); in the assay with SN12C renal, -65.1% (active); in the assay with UO-31 renal, -34.5% (active); in the assay with TK-10 renal, -1.12% (active); in the assay with ACHN renal it was -45.2% (active). Besides, the growth is -14.6% (active) with CAKI-1 renal, -78.1% (active) with A498 renal, -25.6% (active) in the assay with CCRF-CEM leukemia and -43.9% (active) with MOLT-4 leukemia.

Take `C=CCn1cc(-c2nc3ccccc3s2)c2cc(-c3ccc4c5c(cccc35)C(=O)N(N)C4=O)ccc21`: the growth is 102% with SK-MEL-2 melanoma; 82.1% with EKVX NSCLC; 92.1% with SN12C renal; 61.3% with UO-31 renal; 152% in the assay on TK-10 renal; 92% in the assay on ACHN renal. Besides, the growth with CAKI-1 renal was 75.1%; with A498 renal, 106%; in the assay on CCRF-CEM leukemia it was 104%; in the assay with MOLT-4 leukemia, 96.5%.

In the case of `COc1cccc(NC(=O)Cn2cc(CN3CCN(c4ccnc5cc(Cl)ccc45)CC3)nn2)c1`, the growth was 106% in the assay with SK-MEL-2 melanoma; 76.7% in the assay with EKVX NSCLC; 92.1% in the assay on SN12C renal; 62% in the assay with UO-31 renal; 104% in the assay with TK-10 renal; 85% in the assay with ACHN renal. In addition, the growth is 78% in the assay on CAKI-1 renal, 104% in the assay with A498 renal, -45.1% (active) in the assay on CCRF-CEM leukemia and 50% in the assay on MOLT-4 leukemia.

In the case of `CCCCCCCCn1ccc2cc(NC(=O)Cn3cc(CN4CCCCC4)nn3)ccc21`, the growth was 35.6% in the assay on SK-MEL-2 melanoma; 85% with EKVX NSCLC; 34.5% in the assay on SN12C renal; -96.6% (active) with UO-31 renal; 75.7% in the assay with TK-10 renal; 57.5% in the assay on ACHN renal. The growth in the assay on CAKI-1 renal was -45% (active); in the assay on A498 renal it was 97%; in the assay with CCRF-CEM leukemia, 15.7%; in the assay on MOLT-4 leukemia, 8.5% (active).

Consider `O=C(c1ccccc1)C1C(=O)N2C(=S)N(c3ccccc3)C(=O)C2C1c1ccc(Cl)cc1` (stereo not given), for which the growth in the assay with SK-MEL-2 melanoma is 99.5%; with EKVX NSCLC, 100%; in the assay with SN12C renal it was 91.7%; with UO-31 renal, 66.8%; in the assay with TK-10 renal, 126%; with ACHN renal it was 91.8%. Besides, the growth is 82.9% in the assay with CAKI-1 renal, 81.9% in the assay with A498 renal, 98% in the assay on CCRF-CEM leukemia and 102% in the assay on MOLT-4 leukemia.

As to `O=C1Nc2ccccc2/C1=C\c1nc(-c2ccccc2)n2ccccc12`, the growth with SK-MEL-2 melanoma is 94.2%; with EKVX NSCLC, 74.1%; in the assay with SN12C renal it was 96.2%; with UO-31 renal, 79.8%; with TK-10 renal, 84.2%; in the assay with ACHN renal, 71.1%. The growth in the assay with CAKI-1 renal was 76.5%; with A498 renal, 119%; in the assay on CCRF-CEM leukemia, 84.1%; in the assay with MOLT-4 leukemia it was 88.1%.
